For 5 molecules, composite z-score and z-score results are on record in PubChem BioAssay.

Assay [1] can be described thus: small molecules captured by biotinylated probe aFSTL3 – biochemical, small-molecule microarray, fluorescence 635/667, stem cell growth factor project, primary screen (AID 1064).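 Note: measures binding of the biotinylated anti-FSTL3 antibody to printed compounds.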 Conditions: higher = more signal.
Assay [2] is described as follows: binders from COS7 lysate, DM2A8 probe, primary screen, torsin A project, cell lysate, small-molecule microarray, fluorescence 635/667 (AID 1065). The conditions noted are these: higher = more signal, COS7 lysate expressing mutant human TOR1A.
Assay [3] can be described thus: small molecules captured by biotinylated probe aFGF2 – biochemical, small-molecule microarray, fluorescence 635/667, stem cell growth factor project, primary screen (AID 1067).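 Note: measures binding of biotinylated aFGF2 protein to printed compounds on slides; z-score merges feature fluorescence and signal-to-noise across triplicate slides.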 The conditions noted are these: higher = more signal.
Assay [4] in a line: small molecules captured by biotinylated probe aFGF10 – biochemical, small-molecule microarray, fluorescence 635/667, stem cell growth factor project, primary screen (AID 1071).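 Note: score merges 667 nm spot intensity and signal to noise from triplicate slides.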 Conditions: higher = more signal.
Assay [5] concerns the target Neurogenic locus notch homolog protein 2 (Homo sapiens) (UniProt Q04721). As to the kind of experiment: small molecules binding Notch2 protein – biochemical, small-molecule microarray, 635 nm fluorescence, stem cell growth factors, primary screen (AID 1073). The conditions noted are these: higher = more signal.
The target of assay [6] is Pro-neuregulin-1, membrane-bound isoform (Homo sapiens) (UniProt Q02297). As to the kind of experiment: small molecules binding neuregulin-1 protein – biochemical, small-molecule microarray, fluorescence 635/667, psychiatric disease protein project, primary screen (AID 1075).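 Note: score combines 667 nm spot fluorescence with signal to noise.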 The conditions noted are these: NRG1 binding, 635 nm fluorescence, higher = more signal.
Assay [7] deals with Neuregulin-1 EGF-like domain. Kind of assay: small molecules binding NRG1 EGF domain – biochemical, small-molecule microarray, 635 nm fluorescence, primary screen (AID 1081).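 Note: binding of the protein to compounds printed on small-molecule microarray slides.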 Conditions: higher = more signal.
The nature of assay [8]: FRG1 expression reporter modulators in myotubes – cell-based, C2C12 myotubes, firefly/Renilla luciferase, luminescence, FRG1 inhibition for FSHD, primary screen (AID 1084). Conditions: FRG1 promoter luciferase, higher = more signal, called active from +8 up or from −8 down.
The nature of assay [9]: small molecules captured by biotinylated probe aFST – biochemical, small-molecule microarray, fluorescence 635/667, stem cell growth factor project, primary screen (AID 1086).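 Note: score merges 667 nm fluorescence with signal-to-noise of each printed compound spot.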 Conditions: higher = more signal.
Assay [10] can be described thus: binders of probe aHhip on microarray, primary screen, stem cell growth factor project, biochemical, small-molecule microarray, fluorescence 635/667 (AID 1087).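 Note: score merges spot fluorescence at 667nm with spot signal to noise ratio.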 Conditions: higher = more signal.
The test system of assay [11] is PRMT1 (protein arginine N-methyltransferase 1). Kind of assay: small molecules binding arginine methyltransferase PRMT1 – biochemical, small-molecule microarray, 635 nm fluorescence, primary screen (AID 1088).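 Note: binding of Prmt1 protein to compounds spotted on small-molecule microarray slides.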 Conditions: higher = more signal.
Assay [12] in a line: growth effects on S. cerevisiae YJM789 – YJM789 clinical isolate, OD600, 24 h, basal, primary screen (AID 1089).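 Note: growth of clinical yeast isolate S. cerevisiae YJM 789 seeded 1000 cells per well; test concentration not given here.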 The conditions noted are these: higher = more signal, called active from +8 up or from −8 down.
Assay [13] is described as follows: S. pombe growth modifiers, basal conditions – strain 972, OD600, 24 h, no modulator, primary screen (AID 1090).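 Note: basal condition with compound alone and no growth modifier present; test concentration not given here.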 The conditions noted are these: S. pombe 972 growth, higher = more signal, called active from +8 up or from −8 down.
Assay [14] in a line: budding yeast growth modifiers under rapamycin – strain BY4716, OD600, 96 h, primary screen (AID 1091). Note: test concentration not given here. The conditions noted are these: S. cerevisiae BY4716 + rapamycin, higher = more signal, called active from +8 up or from −8 down.
Assay [15] concerns the target Torsin-1A-interacting protein 2 (Homo sapiens) (UniProt Q8NFQ8). Kind of assay: small molecules binding lysate-expressed LULL1 – cell lysate, human LULL1 lysate, 635/667 nm fluorescence, primary screen (AID 1092).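 Note: score merges per-feature 667 nm fluorescence with signal-to-noise.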 Conditions: small-molecule microarray, hLULL1 lysate binding, 635 nm fluorescence; higher = more signal.
Assay [16] in a line: optical density change of DRC41 E. coli – strain DRC41, OD650, 24 h, E. coli filamentation project, primary screen (AID 1093).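 Note: MC1000 strain lacking acrAB efflux and sulA so SOS filamentation is blocked; test concentration not given here.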 The conditions noted are these: E. coli DRC41 growth, higher = more signal, called active from +8 up or from −8 down.
Assay [17] can be described thus: probe aLefty2 binding to arrayed compounds – biochemical, biotinylated probe, 635/667 nm fluorescence, primary screen (AID 1094).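 Note: score merges spot fluorescence near 667 nm with spot signal-to-noise ratio.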 Conditions: small-molecule microarray, higher = more signal.
The test system of assay [18] is Noggin (protein binding on small-molecule microarray). As to the kind of experiment: small molecules binding Noggin protein – biochemical, 635/667 nm fluorescence, primary screen (AID 1095).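 Note: score merges 667 nm feature fluorescence with signal to noise over triplicate slides.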 The conditions noted are these: 635 nm fluorescence, higher = more signal.
Assay [19] concerns the target Neurogenic locus notch homolog protein 3 (Homo sapiens) (UniProt Q9UM47). Kind of assay: small molecules binding NOTCH3 protein – biochemical, 635/667 nm fluorescence, primary screen (AID 1096). The conditions noted are these: small-molecule microarray, 635 nm fluorescence, higher = more signal.
Assay [20] is described as follows: probe aEGFR binding to arrayed compounds – biochemical, biotinylated probe, 635/667 nm fluorescence, primary screen (AID 1097).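 Note: probe is a biotinylated anti-EGFR antibody binding compounds printed on slides; score combines fluorescence near 667 nm and signal to noise of each spot.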 The conditions noted are these: small-molecule microarray, higher = more signal.

Activity calls are given as the source filed them.

Torsin-1A-interacting protein 2 (Homo sapiens), sequence (Q8NFQ8 whole entry, looked up): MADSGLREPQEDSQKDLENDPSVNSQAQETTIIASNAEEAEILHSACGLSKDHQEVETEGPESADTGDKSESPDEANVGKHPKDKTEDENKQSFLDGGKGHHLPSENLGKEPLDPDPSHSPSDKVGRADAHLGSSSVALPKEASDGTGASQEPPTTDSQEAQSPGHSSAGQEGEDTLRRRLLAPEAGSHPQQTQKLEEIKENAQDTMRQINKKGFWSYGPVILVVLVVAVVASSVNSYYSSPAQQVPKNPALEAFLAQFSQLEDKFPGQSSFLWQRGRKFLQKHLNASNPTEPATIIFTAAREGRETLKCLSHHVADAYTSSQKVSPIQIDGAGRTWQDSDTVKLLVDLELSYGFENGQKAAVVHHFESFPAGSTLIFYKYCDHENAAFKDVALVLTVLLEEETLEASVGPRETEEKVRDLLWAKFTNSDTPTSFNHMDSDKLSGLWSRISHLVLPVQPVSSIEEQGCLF
Neurogenic locus notch homolog protein 3 (Homo sapiens), sequence (Q9UM47 whole entry, looked up): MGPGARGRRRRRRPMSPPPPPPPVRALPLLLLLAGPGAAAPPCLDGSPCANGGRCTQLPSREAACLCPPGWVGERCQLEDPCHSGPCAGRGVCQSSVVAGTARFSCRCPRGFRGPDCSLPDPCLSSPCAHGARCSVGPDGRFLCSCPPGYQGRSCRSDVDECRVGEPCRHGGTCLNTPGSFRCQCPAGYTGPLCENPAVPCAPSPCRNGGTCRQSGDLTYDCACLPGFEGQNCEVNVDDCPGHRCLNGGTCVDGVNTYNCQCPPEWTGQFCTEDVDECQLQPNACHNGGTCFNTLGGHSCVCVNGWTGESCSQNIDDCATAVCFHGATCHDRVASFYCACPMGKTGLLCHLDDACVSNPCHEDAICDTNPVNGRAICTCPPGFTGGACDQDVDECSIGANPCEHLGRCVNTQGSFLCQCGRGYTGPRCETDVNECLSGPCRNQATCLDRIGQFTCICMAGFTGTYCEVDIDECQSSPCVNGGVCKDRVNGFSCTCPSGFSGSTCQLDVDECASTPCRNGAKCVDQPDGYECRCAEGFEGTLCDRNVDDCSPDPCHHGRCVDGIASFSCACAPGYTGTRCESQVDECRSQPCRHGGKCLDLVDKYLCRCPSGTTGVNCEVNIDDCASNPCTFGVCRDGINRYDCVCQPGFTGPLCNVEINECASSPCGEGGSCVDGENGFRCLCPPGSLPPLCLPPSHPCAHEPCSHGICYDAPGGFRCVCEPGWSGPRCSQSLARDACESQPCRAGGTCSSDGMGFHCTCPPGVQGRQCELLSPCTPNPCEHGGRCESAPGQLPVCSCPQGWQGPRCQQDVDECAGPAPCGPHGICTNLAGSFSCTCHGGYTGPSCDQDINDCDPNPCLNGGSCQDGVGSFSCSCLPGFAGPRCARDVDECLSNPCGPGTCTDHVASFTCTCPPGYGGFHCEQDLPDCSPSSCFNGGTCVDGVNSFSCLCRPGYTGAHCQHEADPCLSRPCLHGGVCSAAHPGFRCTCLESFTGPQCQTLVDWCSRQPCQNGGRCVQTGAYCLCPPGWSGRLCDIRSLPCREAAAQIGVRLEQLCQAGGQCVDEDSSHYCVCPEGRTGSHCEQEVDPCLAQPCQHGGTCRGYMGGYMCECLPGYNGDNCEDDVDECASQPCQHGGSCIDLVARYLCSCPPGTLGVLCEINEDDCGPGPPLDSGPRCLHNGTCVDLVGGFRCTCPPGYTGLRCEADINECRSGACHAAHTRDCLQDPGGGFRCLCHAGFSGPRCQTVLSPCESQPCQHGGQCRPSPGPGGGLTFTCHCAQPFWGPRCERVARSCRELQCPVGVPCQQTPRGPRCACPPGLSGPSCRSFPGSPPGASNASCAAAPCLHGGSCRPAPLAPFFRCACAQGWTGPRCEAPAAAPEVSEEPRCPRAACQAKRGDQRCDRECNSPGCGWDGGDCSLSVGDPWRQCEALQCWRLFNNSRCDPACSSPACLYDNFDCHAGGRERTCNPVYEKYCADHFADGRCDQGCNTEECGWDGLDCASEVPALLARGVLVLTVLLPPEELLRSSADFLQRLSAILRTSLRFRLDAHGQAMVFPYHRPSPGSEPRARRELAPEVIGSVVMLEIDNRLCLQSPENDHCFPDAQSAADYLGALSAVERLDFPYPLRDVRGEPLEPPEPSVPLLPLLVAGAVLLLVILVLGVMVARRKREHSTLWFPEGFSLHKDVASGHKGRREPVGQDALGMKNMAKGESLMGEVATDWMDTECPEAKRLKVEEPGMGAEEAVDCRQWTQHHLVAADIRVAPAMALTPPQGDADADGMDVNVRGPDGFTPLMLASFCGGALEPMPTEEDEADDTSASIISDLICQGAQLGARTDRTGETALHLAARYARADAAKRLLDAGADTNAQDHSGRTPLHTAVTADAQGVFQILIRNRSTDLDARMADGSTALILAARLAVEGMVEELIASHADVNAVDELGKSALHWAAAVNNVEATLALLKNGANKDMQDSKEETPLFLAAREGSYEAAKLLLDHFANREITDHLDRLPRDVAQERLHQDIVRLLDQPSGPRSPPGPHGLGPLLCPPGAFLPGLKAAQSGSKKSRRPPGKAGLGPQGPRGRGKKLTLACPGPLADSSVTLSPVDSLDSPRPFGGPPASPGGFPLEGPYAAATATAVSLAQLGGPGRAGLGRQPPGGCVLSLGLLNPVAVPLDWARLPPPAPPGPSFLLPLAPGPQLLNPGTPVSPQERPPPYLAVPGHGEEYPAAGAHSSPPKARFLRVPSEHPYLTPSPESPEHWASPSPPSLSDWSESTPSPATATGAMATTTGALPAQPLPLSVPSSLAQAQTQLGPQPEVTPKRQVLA
Pro-neuregulin-1, membrane-bound isoform (Homo sapiens), sequence (Q02297 whole entry, looked up, the tested form may be a part, canonical isoform): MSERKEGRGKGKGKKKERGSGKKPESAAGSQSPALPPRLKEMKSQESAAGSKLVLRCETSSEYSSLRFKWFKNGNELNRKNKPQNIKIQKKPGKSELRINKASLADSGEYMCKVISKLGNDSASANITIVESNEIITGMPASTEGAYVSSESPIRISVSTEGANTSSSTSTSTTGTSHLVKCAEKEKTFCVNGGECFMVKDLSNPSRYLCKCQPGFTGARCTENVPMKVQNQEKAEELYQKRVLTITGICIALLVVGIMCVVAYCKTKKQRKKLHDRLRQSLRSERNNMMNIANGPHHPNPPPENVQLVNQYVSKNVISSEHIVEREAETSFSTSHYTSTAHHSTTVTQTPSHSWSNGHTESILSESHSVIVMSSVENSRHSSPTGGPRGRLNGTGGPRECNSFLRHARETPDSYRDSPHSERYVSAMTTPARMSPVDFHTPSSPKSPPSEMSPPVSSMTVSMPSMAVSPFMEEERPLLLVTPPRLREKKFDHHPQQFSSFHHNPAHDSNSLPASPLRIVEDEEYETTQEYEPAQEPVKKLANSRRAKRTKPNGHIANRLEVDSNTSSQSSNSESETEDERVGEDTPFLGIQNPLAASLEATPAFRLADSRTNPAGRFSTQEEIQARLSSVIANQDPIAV

Turning to `COc1cc2c(cc1OC)CN(C(=O)[C@H]1[C@@H]3C(=O)O[C@@H](c4ccccc4)[C@@H](c4ccccc4)N3[C@@H](c3ccccc3OCCO)[C@]13C(=O)Nc1ccc(C#CCCO)cc13)CC2`, the composite z-score in assay [1] is -0.39; in [2], 0.282; in [3], 0.0094; in [4] it was 0.339; in [5] it was 0.775; in assay [6], 1.27. Moreover, the composite z-score is 1.07 in assay [7]; 0.369 in [9]; -0.0994 in [10]; 1.52 in [11]; 1.61 in assay [15]; -0.0499 in [17]. Besides, the composite z-score in assay [18] is 1.71; in [19] it was 1.02; in [20] it was -0.0531. Besides, the z-score is -2.07 (inactive) in assay [8]; 2.11 (inactive) in assay [12]; -0.0834 (inactive) in assay [13]; 3.66 (inactive) in [14]; -0.302 (inactive) in assay [16].
For the molecule `COCC(=C=CC[C@H](O)c1cccc(OCCO)c1)C[C@H](O)c1cc(Cl)cc(Cl)c1O`, the composite z-score in assay [1] is -0.173; in assay [2], 0.0375; in assay [3], -0.045; in [4], 0.502; in assay [5], 0.524; in assay [6] it was 0.79. Moreover, the composite z-score in [7] is 1.38; in assay [9], 0.181; in assay [10], -0.281; in [11], 1.54; in assay [15], 1.29; in [17], -0.143. Besides, the composite z-score in [18] was determined as 0.908; in [19], 1.04; in assay [20], 0.0837. Moreover, the z-score in assay [8] was -0.578 (inactive); in assay [12] it was 1.11 (inactive); in assay [13], -0.6 (inactive); in assay [14], -0.225 (inactive); in [16], 0.706 (inactive).
Regarding `CN1C(=O)C2C=CC(C(O)c3ccc(F)cc3)N(N(c3ccccc3)c3ccccc3)C2C1=O` (stereo not given), the composite z-score in assay [1] was 0.5; in [2], -0.123; in [3], -0.0446; in assay [4], 0.122; in assay [5] it was 0.822; in [6] it was 1.28. In addition, the composite z-score in assay [7] is 1.03; in assay [9] it was 0.56; in assay [10], -0.107; in assay [11], 0.672; in [15] it was 1.86; in assay [17], 0.0606. Besides, the figures for the composite z-score in assay [18], in assay [19] and in assay [20] were 0.3, 0.121 and -0.0234, respectively. The z-score is -0.368 (inactive) in assay [8]; 0.0729 (inactive) in [12]; 0.91 (inactive) in assay [13]; 0.0933 (inactive) in assay [14]; -1.2 (inactive) in assay [16].
For the molecule `CC1CC/C=C\[C@H]2OC34C=CCN(Cn5nnc6ccccc65)C(=O)[C@H]3N(CCCCCO)C(=O)[C@@H]4C2C(=O)O1` (stereo not given in full), the composite z-score in assay [1] is -0.05; in assay [2], -0.67; in [3] it was -0.148; in assay [4] it was -0.499; in assay [5], -1.38; in assay [6], -0.917. The composite z-score was -0.417 in [7]; -0.815 in assay [9]; -0.251 in assay [10]; 0.547 in assay [11]; 2.47 in [15]; -0.169 in [17]. Further, the results for the composite z-score in [18], in assay [19] and in assay [20] were -0.355, -0.432 and -0.18, respectively. In addition, the z-score is -0.373 (inactive) in assay [8]; 0.31 (inactive) in [12]; 0.423 (inactive) in assay [13]; -0.644 (inactive) in [14]; 0.752 (inactive) in [16].
As for `O=C1OCC=C[C@H]2OC34C=CCN(Cn5nnc6ccccc65)C(=O)[C@H]3N(CCCCCO)C(=O)[C@@H]4[C@@H]12` (stereo not given in full), the composite z-score in assay [1] was 0.4; in [2], -0.629; in [3], -0.0069; in assay [4], -0.138; in assay [5] it was -0.637; in [6], 2.53. Besides, the composite z-score was 1.16 in assay [7]; -0.779 in assay [9]; -0.396 in assay [10]; -0.0541 in [11]; 2.81 in assay [15]; 0.484 in assay [17]. The composite z-score in assay [18] is -0.525; in [19] it was -0.475; in [20], -0.108. The z-score in [8] is -0.564 (inactive); in assay [12], -0.314 (inactive); in [13] it was 0.421 (inactive); in [14], -0.582 (inactive); in [16], 1.65 (inactive).
